Test results from PubChem BioAssay (Tox21).
Results filed as inconclusive are left out. Activity calls are given as the source filed them. Calls follow the shape of the dose curve; as a rule, active = well fitted curve in the direction sought with a large enough effect in the repeat runs; inconclusive = weak or mixed curves; inactive = no such curve, though single readings can be large; an effect the other way counts as inactive or inconclusive.

Columns and labels:
[1] = A CellTox Green Cytotoxicity Assay to monitor cytotoxicity in HepG2 cells - 0 hour (AID 1224882); also: nearly all actives have a fitted effect of over 35% in size
Procedure, shortened: (§1)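 Real-time cytotoxicity: fluorescence of a cell-impermeant cyanine dye binding DNA of dead HepG2 cells, measured repeatedly (0–40 h) during compound exposure at 37 C. Cells seeded 600/well with reagent, dosed after 5 h.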

[2] = A CellTox Green Cytotoxicity Assay to monitor cytotoxicity in HepG2 cells - 32 hour (AID 1224883); also: nearly all actives have a fitted effect of over 50% in size; also: potency is read from the fitted curve at half-maximal effect
Procedure, shortened: as §1

[3] = A CellTox Green Cytotoxicity Assay to monitor cytotoxicity in HEK293 cells - 8 hour (AID 1224884); also: nearly all actives have a fitted effect of over 35% in size
Procedure, shortened: (§2)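 Fluorescence from a DNA-binding dye excluded by viable cells was measured repeatedly in the same HEK293 wells (600 cells/well) during continuous compound exposure at 37 C. Each assay gives one read point: 0, 8, 16, 24, 32 or 40 h.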

[4] = qHTS RealTime-Glo MT Cell Viability Assay in HepG2 cells - 16 hour (AID 1224885); also: nearly all actives have a fitted effect of over 50% in size
Procedure, shortened: (§3)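 Tox21 10K library screened in qHTS format on HepG2 cells carrying RealTime-Glo reagents. Compounds were added after a 5 h preincubation, and the luminescent signal from continuous culture was measured repeatedly during 40 h treatment.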

[5] = qHTS RealTime-Glo MT Cell Viability Assay in HEK293 cells - 24 hour (AID 1224886); also: nearly all actives have a fitted effect of over 50% in size; also: potency is read from the fitted curve at half-maximal effect; as to activity change, negative = cytotoxicity: top concentration of the series differs between compounds
Procedure, shortened: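 Luminescence generated by NanoLuc from substrate produced by living HEK293 cells served as the viability signal. Each value reflects the reading at its stated time point during continuous 40 h compound exposure at 37 C.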

[6] = qHTS RealTime-Glo MT Cell Viability Assay in HEK293 cells - 8 hour (AID 1224887); also: top concentration of the series differs between compounds; nearly all actives have a fitted effect of over 50% in size
Procedure, shortened: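 Luminescence, which tracks viable cell number through reduction of the prosubstrate to a NanoLuc substrate, was read over continuous 37 C culture. Cells (600/well) were premixed with reagent and rested 5 h before 23 nL of compound in DMSO was pinned.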

[7] = A CellTox Green Cytotoxicity Assay to monitor cytotoxicity in HEK293 cells - 16 hour (AID 1224888); also: nearly all actives have a fitted effect of over 35% in size
Procedure, shortened: as §2

[8] = qHTS RealTime-Glo MT Cell Viability Assay in HepG2 cells - 0 hour (AID 1224889); also: nearly all actives have a fitted effect of over 50% in size; also: potency is read from the fitted curve at half-maximal effect
Procedure, shortened: as §3

[9] = A CellTox Green Cytotoxicity Assay to monitor cytotoxicity in HepG2 cells - 8 hour (AID 1224890); also: nearly all actives have a fitted effect of over 45% in size
Procedure, shortened: as §1

[10] = qHTS assay to identify small molecule antagonists of the estrogen receptor alpha (ER-alpha) signaling pathway using the BG1 cell line in the presence of 0.1 nM 17-beta-estradiol - cell viability counter screen (AID 1259241); also: nearly all actives have a fitted effect of over 40% in size; also: potency is read from the fitted curve at half-maximal effect
Procedure, shortened: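 CellTiter-Fluor read (30 min, 37C) on ER-alpha/ERE-luc VM7Luc4E2 cells; 22 hr compound treatment; agonist 0.1 nM E2 final; same-well multiplex.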
% is scaled to controls: 0 for no effect and ±100 for the full control effect.

CCCCCCCCCCCC(=O)OC[C@@H](O)[C@H]1OC[C@H](OCCO)[C@H]1OCCO
inactive: Potency [1] | Potency [2] | Potency [3] | Potency [4] | Potency [5] | Potency [6] | Potency [7] | Potency [8] | Potency [9] | Potency [10]

O=C(O)c1ccccc1Cl
inactive: Potency [1] | Potency [2] | Potency [3] | Potency [4] | Potency [5] | Potency [6] | Potency [7] | Potency [8] | Potency [9] | Potency [10]

OCCN1CCN(CCCN2c3ccccc3C=Cc3ccccc32)CC1
inactive: Potency [1] | Potency [2] | Potency [3] | Potency [4] | Potency [5] | Potency [6] | Potency [7] | Potency [8] | Potency [9] | Potency [10]

OC(C#CCN1CCCC1)(c1ccccc1)c1ccccc1
inactive: Potency [1] | Potency [2] | Potency [3] | Potency [4] | Potency [5] | Potency [6] | Potency [8] | Potency [9] | Potency [10]

C=CC1CC2C=CC1C2 (stereo unspecified)
inactive: Potency [1] | Potency [2] | Potency [3] | Potency [4] | Potency [5] | Potency [6] | Potency [8] | Potency [9] | Potency [10]

CCC(C)O (stereo unspecified)
inactive: Potency [1] | Potency [2] | Potency [3] | Potency [4] | Potency [5] | Potency [6] | Potency [8] | Potency [9] | Potency [10]

COc1ccc(C)cc1[N+](=O)[O-]
inactive: Potency [1] | Potency [2] | Potency [3] | Potency [4] | Potency [5] | Potency [6] | Potency [7] | Potency [8] | Potency [9] | Potency [10]

C[C@@H](c1ncncc1F)C(O)(Cn1cncn1)c1ccc(F)cc1F (stereo partly specified)
inactive: Potency [1] | Potency [2] | Potency [3] | Potency [4] | Potency [5] | Potency [6] | Potency [7] | Potency [8] | Potency [10]

C[C@@H]1C[C@H]2O[C@@]3(O[C@@H]2C(C)(C)O)[C@H](O)[C@@]2(C)[C@@H]4CC[C@H]5C(C)(C)[C@@H](O[C@@H]6OC[C@@H](O)[C@H](O)[C@H]6O)CC[C@@]56C[C@@]46CC[C@]2(C)[C@@H]13
active: Potency [8] 2160 nM
inactive: Potency [1] | Potency [2] | Potency [3] | Potency [4] | Potency [5] | Potency [6] | Potency [7] | Potency [10]

CCOC(=O)C(=O)CCc1ccccc1
inactive: Potency [1] | Potency [2] | Potency [3] | Potency [4] | Potency [5] | Potency [6] | Potency [8] | Potency [9] | Potency [10]

C=C(C)C(=O)OCCO
inactive: Potency [1] | Potency [2] | Potency [3] | Potency [4] | Potency [5] | Potency [6] | Potency [8] | Potency [9] | Potency [10]

Cc1oc(-c2ccccc2)nc1CCOc1cccc2c1ccn2CCC(=O)O
inactive: Potency [1] | Potency [2] | Potency [3] | Potency [4] | Potency [5] | Potency [6] | Potency [7] | Potency [9]

Cc1nn(C)c(Oc2ccccc2)c1/C=N/OCc1ccc(C(=O)OC(C)(C)C)cc1
inactive: Potency [1] | Potency [2] | Potency [3] | Potency [4] | Potency [6] | Potency [7] | Potency [8]
active: Potency [5] 4.9 nM | Potency [10] 13.7 nM

CCCC(=O)Nc1ccc(O)c(C(C)=O)c1
inactive: Potency [1] | Potency [2] | Potency [3] | Potency [4] | Potency [5] | Potency [6] | Potency [8] | Potency [9] | Potency [10]

NC(N)=NCCC[C@H](N)C(=O)O
inactive: cytotoxicity [1] 1.18% [at 6.97 µM] | cytotoxicity increase [2] -4.17% [at 6.97 µM] | cytotoxicity increase [3] -18% [at 6.97 µM] | activity change, negative = cytotoxic [4] 0.73% [at 6.97 µM] | activity change, negative = cytotoxicity [5] 4.77% [at 6.97 µM] | activity change, negative = cytotoxicity [6] 6.66% [at 6.97 µM] | activity change, negative = cytotoxicity [8] 0.79% [at 6.97 µM] | cytotoxicity increase [9] -1.13% [at 6.97 µM] | activity change, negative = cytotoxicity [10] 2.44% [at 8.39 µM]

Cc1cccc(C)c1NC(=O)CN(CC(=O)O)CC(=O)O
inactive: Potency [1] | Potency [2] | Potency [3] | Potency [4] | Potency [5] | Potency [6] | Potency [7] | Potency [8] | Potency [9] | Potency [10]

C=CCOc1ccccc1OCC(O)CNC(C)C (stereo unspecified)
inactive: Potency [1] | Potency [2] | Potency [3] | Potency [4] | Potency [5] | Potency [6] | Potency [8] | Potency [9] | Potency [10]

O=C1OC(CN2CCOCC2)CN1/N=C/c1ccc([N+](=O)[O-])o1 (stereo unspecified)
inactive: Potency [1] | Potency [2] | Potency [3] | Potency [4] | Potency [5] | Potency [6] | Potency [7] | Potency [8] | Potency [10]

O=C1c2ccccc2S(=O)(=O)N1CCCCN1CCN(c2ncccn2)CC1
inactive: Potency [1] | Potency [2] | Potency [3] | Potency [4] | Potency [5] | Potency [6] | Potency [7] | Potency [8] | Potency [10]

CN(C)CCCN1c2ccccc2Sc2ccccc21
inactive: Potency [1] | Potency [3] | Potency [4] | Potency [5] | Potency [6] | Potency [7] | Potency [9] | Potency [10]
active: Potency [2] 23900 nM

CN1CCC(=C2c3ccccc3Sc3ccccc32)CC1
active: Potency [2] 23900 nM
inactive: Potency [1] | Potency [3] | Potency [4] | Potency [5] | Potency [6] | Potency [7] | Potency [9] | Potency [10]

CCOCC(O)COc1ccc(NC(=O)CC[S+](C)C)cc1 (stereo unspecified)
inactive: Potency [1] | Potency [2] | Potency [3] | Potency [4] | Potency [5] | Potency [6] | Potency [7] | Potency [8] | Potency [10]

CCNc1cc(O)ccc1C
inactive: Potency [1] | Potency [2] | Potency [3] | Potency [4] | Potency [5] | Potency [6] | Potency [8] | Potency [9] | Potency [10]
